Experimental data from the supplement of paper PMC6411743.
± gives the standard deviation of the averaged measurements. The full data set covers some 6,500 targets. This sample favours those with the largest changes.

Experiments:
Assay in all cases: NP40-soluble protein abundance relative to vehicle (solubility fold change) (ratio); higher = more soluble protein in presence of ATP
[1] = molecular target: T1, GBP1 (UniProt P32455)
T1 sequence (whole entry): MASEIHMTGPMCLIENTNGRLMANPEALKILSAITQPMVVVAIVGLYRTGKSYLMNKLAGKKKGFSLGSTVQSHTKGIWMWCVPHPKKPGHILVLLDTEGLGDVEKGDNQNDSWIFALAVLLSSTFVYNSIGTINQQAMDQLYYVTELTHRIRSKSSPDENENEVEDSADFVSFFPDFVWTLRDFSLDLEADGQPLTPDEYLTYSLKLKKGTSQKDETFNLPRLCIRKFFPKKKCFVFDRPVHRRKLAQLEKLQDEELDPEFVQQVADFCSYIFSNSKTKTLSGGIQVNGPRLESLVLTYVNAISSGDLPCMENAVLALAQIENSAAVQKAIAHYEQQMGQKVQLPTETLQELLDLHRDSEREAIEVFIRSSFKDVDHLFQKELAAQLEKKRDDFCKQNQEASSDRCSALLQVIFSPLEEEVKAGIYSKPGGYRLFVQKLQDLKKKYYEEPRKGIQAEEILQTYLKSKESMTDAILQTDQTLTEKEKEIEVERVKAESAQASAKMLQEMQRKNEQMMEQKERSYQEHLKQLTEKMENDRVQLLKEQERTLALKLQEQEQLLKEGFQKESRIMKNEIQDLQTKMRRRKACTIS
Method in brief: (§1)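 Values are fold changes against the detergent-processed vehicle, based on vsn-normalised intensities. Jurkat crude lysate was treated at eight concentrations from 0.1 to 10 mM (10 min at room temperature, then 3 min at 37 °C), solubilised with 0.8% NP40 and benzonase, ultracentrifuged and analysed by TMT-labelled LC-MS/MS over three independent experiments.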

[2] = molecular target: T2, NKTR (UniProt P30414)
T2 sequence (whole entry): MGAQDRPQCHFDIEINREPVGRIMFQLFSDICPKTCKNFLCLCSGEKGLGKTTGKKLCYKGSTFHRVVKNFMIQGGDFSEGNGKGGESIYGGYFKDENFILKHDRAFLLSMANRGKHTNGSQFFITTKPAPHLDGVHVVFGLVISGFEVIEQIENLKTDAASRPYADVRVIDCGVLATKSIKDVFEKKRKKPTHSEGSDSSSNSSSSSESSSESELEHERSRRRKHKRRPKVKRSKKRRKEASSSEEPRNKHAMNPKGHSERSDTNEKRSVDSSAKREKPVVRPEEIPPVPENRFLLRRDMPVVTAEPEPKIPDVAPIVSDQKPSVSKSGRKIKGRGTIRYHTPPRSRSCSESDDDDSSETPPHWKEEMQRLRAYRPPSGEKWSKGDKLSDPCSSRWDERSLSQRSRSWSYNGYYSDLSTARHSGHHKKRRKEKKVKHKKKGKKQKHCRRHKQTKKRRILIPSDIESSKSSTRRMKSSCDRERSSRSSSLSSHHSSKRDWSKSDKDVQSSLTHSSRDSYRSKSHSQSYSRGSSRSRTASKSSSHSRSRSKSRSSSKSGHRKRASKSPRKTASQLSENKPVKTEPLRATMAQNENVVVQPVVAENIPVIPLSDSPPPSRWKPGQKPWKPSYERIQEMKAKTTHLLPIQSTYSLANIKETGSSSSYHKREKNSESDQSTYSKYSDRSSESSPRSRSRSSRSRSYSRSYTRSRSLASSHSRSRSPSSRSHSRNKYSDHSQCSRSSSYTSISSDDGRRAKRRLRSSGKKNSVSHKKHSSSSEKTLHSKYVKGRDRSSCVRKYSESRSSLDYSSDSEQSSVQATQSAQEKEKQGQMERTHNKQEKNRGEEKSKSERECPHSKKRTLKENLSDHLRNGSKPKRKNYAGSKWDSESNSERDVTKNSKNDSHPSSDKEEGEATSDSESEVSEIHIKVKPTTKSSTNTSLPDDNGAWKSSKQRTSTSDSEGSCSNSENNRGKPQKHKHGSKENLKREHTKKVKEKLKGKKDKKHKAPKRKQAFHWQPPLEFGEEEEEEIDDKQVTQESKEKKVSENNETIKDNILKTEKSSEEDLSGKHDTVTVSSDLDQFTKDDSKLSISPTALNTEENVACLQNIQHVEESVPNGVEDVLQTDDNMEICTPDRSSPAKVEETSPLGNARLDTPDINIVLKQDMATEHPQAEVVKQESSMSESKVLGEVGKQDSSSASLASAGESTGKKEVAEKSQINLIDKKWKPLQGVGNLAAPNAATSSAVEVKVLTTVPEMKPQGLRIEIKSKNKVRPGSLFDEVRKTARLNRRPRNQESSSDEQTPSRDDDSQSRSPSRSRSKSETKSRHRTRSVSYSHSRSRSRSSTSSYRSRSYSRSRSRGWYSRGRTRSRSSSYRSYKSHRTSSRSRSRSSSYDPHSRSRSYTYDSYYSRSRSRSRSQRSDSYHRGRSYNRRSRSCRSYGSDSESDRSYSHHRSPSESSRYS
Method in brief: as §1

[3] = molecular target: T3, SEC24C (UniProt P53992)
T3 sequence (whole entry): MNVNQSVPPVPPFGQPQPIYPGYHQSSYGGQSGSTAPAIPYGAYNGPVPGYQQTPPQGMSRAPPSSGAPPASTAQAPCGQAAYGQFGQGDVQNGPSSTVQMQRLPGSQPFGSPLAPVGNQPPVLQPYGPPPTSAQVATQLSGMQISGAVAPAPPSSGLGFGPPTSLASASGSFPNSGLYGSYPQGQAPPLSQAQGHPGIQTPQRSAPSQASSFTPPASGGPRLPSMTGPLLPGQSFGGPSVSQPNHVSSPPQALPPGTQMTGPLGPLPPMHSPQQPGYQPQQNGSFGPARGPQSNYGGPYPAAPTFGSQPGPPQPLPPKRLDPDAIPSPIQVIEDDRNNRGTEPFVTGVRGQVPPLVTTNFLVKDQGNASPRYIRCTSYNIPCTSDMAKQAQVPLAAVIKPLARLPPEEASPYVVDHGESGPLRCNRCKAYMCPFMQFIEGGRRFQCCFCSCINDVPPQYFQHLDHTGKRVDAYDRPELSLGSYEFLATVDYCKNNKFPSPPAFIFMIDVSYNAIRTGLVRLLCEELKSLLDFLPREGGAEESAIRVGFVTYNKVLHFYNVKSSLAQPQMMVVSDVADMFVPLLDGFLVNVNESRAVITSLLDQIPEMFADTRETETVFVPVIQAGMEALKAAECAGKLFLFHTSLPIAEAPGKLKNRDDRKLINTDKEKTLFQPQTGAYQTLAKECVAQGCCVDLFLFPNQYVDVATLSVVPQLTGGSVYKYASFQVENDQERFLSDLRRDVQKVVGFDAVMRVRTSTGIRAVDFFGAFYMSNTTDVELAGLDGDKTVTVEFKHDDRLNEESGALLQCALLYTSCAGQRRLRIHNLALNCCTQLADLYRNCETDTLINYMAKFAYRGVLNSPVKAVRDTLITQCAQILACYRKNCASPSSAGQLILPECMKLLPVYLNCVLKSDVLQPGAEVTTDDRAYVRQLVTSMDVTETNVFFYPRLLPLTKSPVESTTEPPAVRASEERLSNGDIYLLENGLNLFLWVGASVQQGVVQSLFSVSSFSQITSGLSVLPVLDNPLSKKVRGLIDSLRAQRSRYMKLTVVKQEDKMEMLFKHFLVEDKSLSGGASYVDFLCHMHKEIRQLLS
Method in brief: as §1

[4] = molecular target: T4, SPAG7 (UniProt O75391)
T4 sequence (whole entry): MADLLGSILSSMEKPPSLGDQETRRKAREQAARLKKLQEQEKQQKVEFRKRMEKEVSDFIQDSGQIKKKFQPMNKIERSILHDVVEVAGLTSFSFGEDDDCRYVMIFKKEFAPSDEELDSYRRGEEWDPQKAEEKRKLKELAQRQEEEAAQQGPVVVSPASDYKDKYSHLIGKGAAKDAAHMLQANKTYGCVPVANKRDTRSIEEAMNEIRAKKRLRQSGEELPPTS
Method in brief: as §1

[5] = molecular target: T5, UniProt O95294|O95294-2|O95294-3|O95294-4
T5 sequence (whole entry): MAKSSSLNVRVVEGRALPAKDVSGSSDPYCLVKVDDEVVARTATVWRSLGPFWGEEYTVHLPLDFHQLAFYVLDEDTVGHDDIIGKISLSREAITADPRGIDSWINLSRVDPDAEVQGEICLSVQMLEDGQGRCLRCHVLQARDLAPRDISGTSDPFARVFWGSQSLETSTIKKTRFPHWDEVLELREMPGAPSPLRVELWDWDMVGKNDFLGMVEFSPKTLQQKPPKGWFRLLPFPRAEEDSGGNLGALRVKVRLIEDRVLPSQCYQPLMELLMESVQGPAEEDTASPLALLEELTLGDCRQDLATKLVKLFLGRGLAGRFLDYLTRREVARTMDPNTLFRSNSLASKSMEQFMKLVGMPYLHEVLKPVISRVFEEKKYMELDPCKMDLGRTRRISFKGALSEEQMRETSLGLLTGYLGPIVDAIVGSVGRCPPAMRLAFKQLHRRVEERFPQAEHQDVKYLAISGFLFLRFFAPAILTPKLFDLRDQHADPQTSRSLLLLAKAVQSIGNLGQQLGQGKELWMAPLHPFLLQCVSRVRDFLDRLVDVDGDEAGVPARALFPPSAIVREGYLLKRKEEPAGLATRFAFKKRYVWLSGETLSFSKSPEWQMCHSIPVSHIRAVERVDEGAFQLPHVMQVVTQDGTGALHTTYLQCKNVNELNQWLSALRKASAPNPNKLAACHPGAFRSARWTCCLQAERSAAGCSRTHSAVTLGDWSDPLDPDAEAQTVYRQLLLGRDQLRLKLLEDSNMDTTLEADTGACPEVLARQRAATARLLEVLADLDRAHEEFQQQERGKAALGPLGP
Method in brief: as §1

[6] = molecular target: T6, UniProt O95379-3|O95379-4
T6 sequence (whole entry): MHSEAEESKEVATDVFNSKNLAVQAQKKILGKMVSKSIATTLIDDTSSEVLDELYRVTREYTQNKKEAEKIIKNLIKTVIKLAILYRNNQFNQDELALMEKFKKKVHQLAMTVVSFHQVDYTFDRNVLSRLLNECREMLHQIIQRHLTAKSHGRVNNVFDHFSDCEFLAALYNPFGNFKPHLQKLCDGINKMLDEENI
Method in brief: as §1

[7] = molecular target: T7, UniProt O95983|O95983-2|K7EIE8
T7 sequence (whole entry): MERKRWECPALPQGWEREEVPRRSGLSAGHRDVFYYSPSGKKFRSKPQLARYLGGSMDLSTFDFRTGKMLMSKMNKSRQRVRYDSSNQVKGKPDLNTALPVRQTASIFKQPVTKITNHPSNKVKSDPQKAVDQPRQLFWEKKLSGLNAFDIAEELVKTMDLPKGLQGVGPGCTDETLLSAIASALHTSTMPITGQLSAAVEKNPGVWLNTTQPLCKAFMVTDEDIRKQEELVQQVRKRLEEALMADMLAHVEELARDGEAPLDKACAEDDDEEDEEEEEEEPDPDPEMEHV
Method in brief: as §1

Nc1ncnc2c1ncn2[C@@H]1O[C@H](COP(=O)(O)OP(=O)(O)OP(=O)(O)O)[C@@H](O)[C@H]1O [adenosine triphosphate]
NP40-soluble protein abundance ([1]; concentration: 1mM): 0.968 ± 0.053 | NP40-soluble protein abundance ([1]; concentration: 2mM): 0.96 ± 0.0051 | NP40-soluble protein abundance ([1]; concentration: 4mM): 0.945 ± 0.011 | NP40-soluble protein abundance ([1]; concentration: 6mM): 0.979 ± 0.015 | NP40-soluble protein abundance ([1]; concentration: 8mM): 0.922 ± 0.018 | NP40-soluble protein abundance ([1]; concentration: 10mM): 0.936 ± 0.03 | NP40-soluble protein abundance ([2]; concentration: 1mM): 1.53 ± 0.25 | NP40-soluble protein abundance ([2]; concentration: 2mM): 1.63 ± 0.19 | NP40-soluble protein abundance ([2]; concentration: 4mM): 1.68 ± 0.23 | NP40-soluble protein abundance ([2]; concentration: 6mM): 1.83 ± 0.22 | NP40-soluble protein abundance ([2]; concentration: 8mM): 1.75 ± 0.19 | NP40-soluble protein abundance ([2]; concentration: 10mM): 1.75 ± 0.22 | NP40-soluble protein abundance ([3]; concentration: 1mM): 0.99 ± 0.055 | NP40-soluble protein abundance ([3]; concentration: 2mM): 0.987 ± 0.057 | NP40-soluble protein abundance ([3]; concentration: 4mM): 0.98 ± 0.043 | NP40-soluble protein abundance ([3]; concentration: 6mM): 0.919 ± 0.095 | NP40-soluble protein abundance ([3]; concentration: 8mM): 0.981 ± 0.019 | NP40-soluble protein abundance ([3]; concentration: 10mM): 0.984 ± 0.074 | NP40-soluble protein abundance ([4]; concentration: 1mM): 0.972 ± 0.053 | NP40-soluble protein abundance ([4]; concentration: 2mM): 0.964 ± 0.047 | NP40-soluble protein abundance ([4]; concentration: 4mM): 0.964 ± 0.04 | NP40-soluble protein abundance ([4]; concentration: 6mM): 0.969 ± 0.046 | NP40-soluble protein abundance ([4]; concentration: 8mM): 0.9594 ± 0.0036 | NP40-soluble protein abundance ([4]; concentration: 10mM): 0.903 ± 0.058 | NP40-soluble protein abundance ([5]; concentration: 1mM): 0.95 ± 0.03 | NP40-soluble protein abundance ([5]; concentration: 2mM): 0.96 ± 0.069 | NP40-soluble protein abundance ([5]; concentration: 4mM): 1.01 ± 0.058 | NP40-soluble protein abundance ([5]; concentration: 6mM): 0.994 ± 0.11 | NP40-soluble protein abundance ([5]; concentration: 8mM): 0.962 ± 0.13 | NP40-soluble protein abundance ([5]; concentration: 10mM): 0.965 ± 0.15 | NP40-soluble protein abundance ([6]; concentration: 1mM): 0.855 ± 0.036 | NP40-soluble protein abundance ([6]; concentration: 2mM): 0.93 ± 0.019 | NP40-soluble protein abundance ([6]; concentration: 4mM): 0.885 ± 0.032 | NP40-soluble protein abundance ([6]; concentration: 6mM): 0.9504 ± 0.0062 | NP40-soluble protein abundance ([6]; concentration: 8mM): 0.932 ± 0.035 | NP40-soluble protein abundance ([6]; concentration: 10mM): 0.85 ± 0.1 | NP40-soluble protein abundance ([7]; concentration: 1mM): 1.03 ± 0.12 | NP40-soluble protein abundance ([7]; concentration: 2mM): 0.983 ± 0.078 | NP40-soluble protein abundance ([7]; concentration: 4mM): 0.98 ± 0.035
